From PubChem BioAssay (Tox21) come the findings set out here.

“And” between values parts separate entries of the source, which are not always exact repeats. Identical values can stand only once. Inconclusive results are not listed. Some structures have more than one record in an assay (separate samples or runs), and their calls can disagree. The source made the active and inactive calls. The call rests on the fitted dose curve; in most records, active means well fitted cell-killing curve with a large enough effect in the repeat runs; inconclusive means weak or mixed curves, or effect the other way; inactive means no such curve, though single readings can be large or run the other way.
On the % scale 0 is the no-effect control and ±100 the full control effect; potency means the concentration at half of the fitted maximal effect.

A short description of this experiment: qHTS assay to identify small molecule agonists of the vitamin D receptor (VDR) signaling pathway - cell viability counter screen (AID 743224). Further: nearly all actives have a fitted effect of over 50% in size. Particulars: VDR-bla HEK293T viability, CellTiter-Glo luminescence, 16 h; series mostly up to 62.6 µM; activity change, negative = cytotoxicity: at the top concentration. An excerpt: U.S. Tox21 Program National Center for Advancing Translational Sciences [NCATS] NIH Chemical Genomics Center [NCGC] U.S. Environmental Protection Agency [EPA] National Institutes of Environmental Health Sciences [NIEHS] National Toxicology Program [NTP] U.S. Food and Drug Administration [FDA] Tox21 Assay Overview: The vitamin D receptor (VDR), a member of nuclear hormone receptor superfamily, plays a critical role in calcium homeostasis and bone metabolism. It is also involved in cell differentiation and growth, and thrombogenicity. […] The cytotoxicity of the Tox21 compound library against the VDR-bla cell line was tested in parallel by measuring the cell viability using CellTiter-Glo assay (Promega, Madison, WI) in the same wells.
Tox21 Assay Protocol Summary: VDR-bla cells were dispensed at 2,000 cells/6 uL/well into black wall/clear-bottom 1536-well plates using a Multidrop Combi (Thermo Fisher Scientific, Waltham, MA) dispenser. After the assay plates were incubated at a 37C and 5% CO2 for 4 h, 23 nL of compounds dissolved in DMSO, positive controls or DMSO only was transferred to the assay plate by a Pintool station (Kalypsys, San Diego, CA). The plates were incubated at 37C and 5% CO2 for 16 h. After 1 uL of LiveBLAzerTM B/G FRET substrate was added using a Bioraptr Flying Reagent Dispenser (FRD) workstation (Beckman Coulter, Indianapolis, IN, USA), the plates were incubated at room temperature for 2 h, and fluorescence intensity was measured by an Envision plate reader (PerkinElmer, Shelton, CT). For cell viability readout that measures cytotoxicity, 3 ul/well of CellTiter-Glo reagent was added into the assay plates using a FRD. After 30 min incubation at room temperature, the luminescence intensity in the plates was measured using a ViewLux (PerkinElmer) plate reader.
In general terms: In qHTS, concentration-response curves come from the screen itself.
With `C[N+]1([O-])CCOCC1`, the “activity change, negative = cytotoxicity” value was 6.63% (inactive).
Turning to `Oc1ccc(Cl)cc1Cc1cc(Cl)ccc1O`, the Potency is 11.2 µM (active) and 38.9 µM (active).
For the compound `Cc1c(O)cccc1C(=O)N[C@@H](CSc1ccccc1)[C@H](O)CN1C[C@H]2CCCC[C@H]2C[C@H]1C(=O)NC(C)(C)C`, the Potency was 15.1 µM (active) and 26.6 µM (active).
For `C=C(C)C1CC=C(C)C(OC(C)=O)C1` (stereo not given), the Potency result was “inactive”.
Take `CC(N)=O`: the “activity change, negative = cytotoxicity” value was 8.01% [at 232 µM] (inactive).
For `CC(C)(C)NC(=O)[C@@H]1CN(Cc2cccnc2)CCN1C[C@@H](O)C[C@@H](Cc1ccccc1)C(=O)N[C@H]1c2ccccc2C[C@H]1O`, the Potency entry was “inactive”.
In the case of `COC(c1ccccc1)(c1ccccc1)[C@H](Oc1nc(C)cc(C)n1)C(=O)O`, the “activity change, negative = cytotoxicity” value was 13.1% (inactive).
As to `CCCCCC(=O)O[C@]1(C(C)=O)CC[C@H]2[C@@H]3CCC4=CC(=O)CC[C@]4(C)[C@H]3CC[C@@]21C`, the Potency was 43.4 µM (active) and inactive.
With `CC[C@H]1CN2CCc3cc(OC)c(OC)cc3[C@@H]2C[C@@H]1C[C@H]1NCCc2cc(OC)c(OC)cc21`, the Potency was 19.6 µM (active) and inactive.
`OCCN1CCNCC1`: the Potency result is “inactive”.
Take `O=Nc1ccc(Nc2ccccc2)cc1`: the Potency is 17.5 µM (active) and 49 µM (active).
Take `CCCCCCCCCCCCCCCCCl`: the “activity change, negative = cytotoxicity” value is -3.46% [at 29.1 µM] (inactive).
As for `c1ccc2c(c1)-c1cccc3c1c-2cc1ccccc13`, the Potency entry is “inactive”.
On to `Nc1cc(Cl)c(-c2cc(Cl)c(N)cc2Cl)cc1Cl`, for which the Potency was 49 µM (active).
For `CC(COc1ccccc1)N(CCCl)Cc1ccccc1` (stereo not given), the Potency result was “inactive”.
For the compound `CC1=C(C=O)C(C)(C)CC=C1`, the “activity change, negative = cytotoxicity” value is -0.962% [at 81.1 µM] (inactive).
On to `CCCN[C@H]1CCc2nc(N)sc2C1`, for which the Potency entry was “inactive”.
The same measure, in the same setting: next, `O=S(=O)(O)c1ccc2nc(-c3ccccc3)[nH]c2c1`: 13.1 µM (active).
`Oc1c(Cl)cc(Cl)c(Cl)c1Cc1c(O)c(Cl)cc(Cl)c1Cl`: the Potency is 24.5 µM (active) and 21.9 µM (active) and 2.66 µM (active).
For the compound `Nc1nc(=S)c2[nH]cnc2[nH]1`, the Potency was 1.74 µM (active) and 3.35 µM (active).
Regarding `CCOc1ccccc1C(N)=O`, the “activity change, negative = cytotoxicity” value was 9.71% (inactive).
Take `COc1nc(C)nc(Cl)c1NC1=NCCN1`: the “activity change, negative = cytotoxicity” value is -17.7% (inactive).
The same measure, in the same setting: the result for `CCOC(=O)C(C)C(C)=O` (stereo not given) reads -0.0553% [at 81.1 µM] (inactive).
For `O=C(O)CCc1ccccc1`, the “activity change, negative = cytotoxicity” value was 0.781% (inactive).
On the same count and under the same terms, next, `O=c1n(CC2CO2)c(=O)n(CC2CO2)c(=O)n1CC1CO1` (stereo not given): -13.9% (inactive).
With `COC(=O)c1cccc(C(=O)OC)c1`, the Potency result is “inactive”.
Regarding `O`, the “activity change, negative = cytotoxicity” value was -17.7% [at 81.1 µM] (inactive).
Turning to `[Cl][In]([Cl])[Cl]`, the Potency entry is “inactive”.
Regarding `CC(=O)CC(C)=O`, the “activity change, negative = cytotoxicity” value was 0.931% [at 81.1 µM] (inactive).
On the same count and under the same terms, the result for `O=Cc1ccc(Cl)cc1` reads 1.78% (inactive).
`CC[C@@H](N)CO`: the “activity change, negative = cytotoxicity” value was -0.678% [at 81.1 µM] (inactive).
On the same count and under the same terms, the result for `CC1COC(=O)O1` (stereo not given) reads -1.63% [at 81.1 µM] (inactive); that for `Cc1occc(=O)c1OC(=O)C(C)C`, 2.72% (inactive).
`CCCC(=O)c1ccccc1`: the “activity change, negative = cytotoxicity” value was 5.58% (inactive).
The same measure, in the same setting: next, `CCC(CO)(CO)COCC(CC)(CO)CO`: 3.94% (inactive).
`CC(C)(C)c1ccc(O)c(C(C)(C)C)c1`: the Potency was 34.5 µM (active) and 30.9 µM (active).
For `COc1ccc(CCN2CCC(Nc3nc4ccccc4n3Cc3ccc(F)cc3)CC2)cc1`, the Potency is 3.98 µM (active) and 10.6 µM (active).
As for `Nc1ccc2cc3ccccc3cc2c1`, the “activity change, negative = cytotoxicity” value is -0.683% [at 81.1 µM] (inactive).
Turning to `NNCCc1ccccc1`, the Potency entry is “inactive”.
The same measure, in the same setting: next, `Cc1cc(OCCOCC[N+](C)(C)Cc2ccccc2)ccc1C(C)(C)CC(C)(C)C`: 17.3 µM (active) and 26.6 µM (active).
